# Assay outcomes deposited in PubChem BioAssay by The Scripps Research Institute Molecular Screening Center.
# Rows were chosen to be rich in hits. Some 2.3% of all compounds tested hit in one or more screens of this group.
# MBD2 inh: MBD2-methylated oligo binding inhibition; TR-FRET, MBD2 binding to methylated oligonucleotide; inhibition, % at 4.4 µM; hit rate 0.31% among 370,000; in the data active = inhibition above about 13%
# PLC-beta3 inh: inhibitors of human phospholipase C beta3. Q01970. Purified PLC-beta3, fluorogenic substrate, fluorescence. inhibition, % at 12.2 µM. hit rate 0.18% among 370,000. AID 720704; in the data active = inhibition above about 11%;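 also: 0% = median of compound wells on plate and 100% = full blocker control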
# UHRF1 MBD2 ctr: blocks human UHRF1 binding to methylated DNA. UHRF1 binding to methylated oligo, TR-FRET. hit rate 0.75% among 370,000. AID 687016. inhibition, % at 4.4 µM;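 also: UHRF1 SRA domain binding a hemimethylated CpG hairpin DNA probe; 0% = median of test compound wells and 100% = reference inhibitor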
# LEDGF integ inh: blocks HIV-1 LEDGF/p75-dependent DNA integration | TR-FRET IN-LEDGF/p75 DNA integration, Eu/Cy5 | inhibition, % at 3.7 µM | hit rate 0.64% among 370,000;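 active = inhibition above the screen-wide mean plus 3 SD, cut at about 13% in these data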;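 also: signal is the Cy5 over europium emission ratio at 671 and 618 nm; 0% = plate median of compound wells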
# PLC-gamma1 inh: blocks human PLC-gamma1 enzyme activity. inhibition, % at 12.2 µM. AID 720700. purified PLC-gamma1, fluorogenic substrate, fluorescence. hit rate 0.84% among 370,000; in the data active = inhibition above about 9.5%
# UHRF1 DNA bind: UHRF1 methyl-oligo binding inhibition as MBD2 counter-screen. shares compounds with MBD2 inh. UHRF1 binding to methylated oligonucleotide, TR-FRET. inhibition, % at 4.4 µM. hit rate 25% among 1,000;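 also: UHRF1 SRA domain binding a labeled hemimethylated CpG hairpin DNA; 0% = vehicle only and 100% = reference inhibitor with vehicle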
# MBD2 DBD conf: confirmation of human MBD2-DBD methylated oligonucleotide binding inhibitors; shares compounds with MBD2 inh; TR-FRET MBD2-DBD binding to methylated oligonucleotide; inhibition, % at 4.4 µM; hit rate 26% among 1,000; in the data active = inhibition above about 14%
# Numbers without * were called inactive; x = not tested or not shown. Rule as the data show it, unless noted: active = inhibition above about 21%; inactive = the rest.
SMILES,MBD2 inh,PLC-beta3 inh,UHRF1 MBD2 ctr,LEDGF integ inh,PLC-gamma1 inh,UHRF1 DNA bind,MBD2 DBD conf
CCCCCC(=O)Nc1cc(S(=O)(=O)N2CCCCC2)ccc1N1CCCCC1,3,-10,2,0,-3,x,x
CN(C)CCNC(=O)/C(=N\O)c1ccccn1,9,4,27*,4,0,x,x
CCCC/C=C1/[C@H](CC)N(C)C2=N[C@@H](c3ccccc3)CC(=O)N21,0,3,2,-7,1,x,x
CC(C)(C)OC(=O)C1[C@H](O)C=CC[C@H]1S(=O)c1ccccc1 (some centres not stated),2,0,0,-2,-1,x,x
COC(=O)C1CN(Cc2cn(Cc3ccc(OC)cc3)nn2)CCS(=O)(=O)N1Cc1ccccc1 (configuration not stated),3,-3,15,-2,-1,x,x
COc1ccc(CCN(C(=O)C(F)(F)F)C(C(=O)NC2CCCCC2)c2ccc(C)s2)cc1OC (configuration not stated),-3,-2,29*,0,1,x,x
C=C(C)C(=O)Nc1cccc(C2=NOC3(C2)C[C@@H](C(N)=O)N(C(=O)CC(c2ccccc2)c2ccccc2)C3)c1 (some centres not stated),26*,-1,63*,3,0,60*,42*
Cc1ccc(-c2nc3s/c(=C\c4ccco4)c(=O)n3n2)cc1,15*,-20,30*,12,-7,12,5
O=C(Cc1ccc(Cl)cc1)Nc1cccnc1Cl,0,3,1,3,-1,x,x
CCn1nc(C(=O)NNC(=O)c2ccccc2)c2ccccc2c1=O,24*,-5,-1,12,8,6,4
Cc1cc(C(=O)O[C@@H]2CCC[C@@]3(C(=O)N(Cc4ccccc4)c4ccccc43)[C@H]2NC(=O)CCc2ccccc2)no1,1,5,1,2,3,x,x
COc1ccccc1NC(=O)Nc1ccc(CC#N)cc1,60*,-4,-2,1,4,8,2
CC(C)Oc1ccc(CCC(=O)N/N=C/c2ccc3c(c2)OCO3)cc1,2,-4,-1,-3,2,x,x
CC(C)CCn1cnc2c1c(=O)[nH]c(=O)n2Cc1ccccc1,90*,7,-2,1,-1,5,2
O=C(/C=C/c1cccc(Cl)c1)NNC(=O)c1ccncc1,14*,-3,1,0,4,3,1
CCOC(=O)CNC(=O)CSc1nnc(-c2ccc(C(C)(C)C)cc2)n1-c1ccc(Cl)cc1,-2,3,2,3,4,x,x
COc1ccc(/C=C(\C#N)C(=O)N2CCOCC2)cc1Br,41*,4,1,-1,-2,4,2
c1coc(Cn2nnnc2CN2CCN(C3CCCC3)CC2)c1,2,4,4,5,5,x,x
O=C(O)CC1CC(O)CCC1=O (configuration not stated),28*,-2,4,-1,0,8,1
Cc1ccc(NC(=O)CN(C)C(=O)c2cccc(-n3cccc3)c2)cc1,36*,-6,77*,2,1,66*,47*
O=C(CCc1ccccc1)N[C@H]1[C@@H](OC(=O)c2cccnc2)CCC[C@]12C(=O)N(Cc1ccccc1)c1ccccc12,17*,-2,18,3,2,9,8
FC(F)(F)c1ccccc1NC(=S)OCCN1CCCC12CCC(c1ccccc1)CC2 (configuration not stated),1,-2,-3,-2,-1,x,x
C/C(=N/NC(=O)c1ccco1)c1ccc(NC(=O)c2ccc(F)cc2)cc1,14*,-5,7,-1,-3,0,2
CC(OC(=O)c1cc2c(s1)CCCCC2)C(=O)NC(N)=O (configuration not stated),1,0,8,1,0,x,x
CC(NC(=O)c1ccc(S(=O)(=O)N(C)C)cc1)c1ccccc1 (configuration not stated),7,0,21*,1,6,x,x
SMILES,MBD2 inh,PLC-beta3 inh,UHRF1 MBD2 ctr,LEDGF integ inh,PLC-gamma1 inh,UHRF1 DNA bind,MBD2 DBD conf
COc1cc2c(cc1NC(=O)COC(=O)Cn1cnc3ccccc31)oc1ccccc12,19*,-3,-4,-2,-1,3,3
Cc1ccccc1C(=O)N1CCN(C(=O)C(=O)c2cccc(C(F)(F)F)c2)CC1,2,4,0,-2,1,x,x
Cc1[nH][nH]c(=O)c1C=Nc1ccc(C(F)(F)F)cc1,3,3,-3,0,0,x,x
Cc1ccccc1CS(=O)(=O)Cc1ccc(C(=O)Nc2cccc(C)c2C)o1,1,5,-1,3,1,x,x
Cc1cc(S(=O)(=O)NCC(c2ccccc2)c2ccccc2)ccc1-n1cnnn1,14*,-5,18,4,0,3,4
O=C(CSc1nc(-c2ccccc2Cl)ns1)c1ccc(Cl)cc1,3,-1,32*,2,2,x,x
CCc1ccc(N2CC(C(=O)OCC(=O)NNC(=O)c3ccccc3)CC2=O)cc1 (configuration not stated),1,-7,2,-2,-3,x,x
Cc1cccc(C)c1NC(=O)C1c2cccc[n+]2CC(=O)N1Cc1cccs1 (configuration not stated),46*,-7,-1,-1,-7,1,3
COc1ccccc1NS(=O)(=O)/C=C/c1ccccc1,14*,-11,4,-3,4,6,4
COc1ccc(S(=O)(=O)NCC(=O)N(CC(=O)NCC2CCCO2)Cc2ccc(F)cc2)cc1 (configuration not stated),14*,-5,-5,2,-2,1,3
CCN(CC)CCCNC(=O)c1oc(=O)c2ccccc2c1-c1ccc(C)cc1,-3,-1,2,2,-2,x,x
CCCCOc1ccc(C(=O)Nc2ccc(N3CCN(C)CC3)cc2)cc1,1,3,-4,0,1,x,x
Cc1cccc2cc(C(c3nnnn3CC3CCCO3)N3CCCc4ccccc43)c(=O)[nH]c12 (configuration not stated),18*,-14,-1,-1,-11,1,2
CC#CC(=O)N[C@H]1CC[C@@]23CCCN2C(=O)CCC[C@H]3[C@H]1C,-4,1,0,-3,-3,x,x
O=C(Cn1cc[n+](Cc2ccccc2)c1)c1ccc([N+](=O)[O-])cc1,0,5,3,2,11*,x,x
O=C(NCc1ccccc1)[C@H]1CCCN1C(=O)[C@H]1CCCN1C(=O)c1cccs1,-4,2,-3,-3,0,x,x
